# Laboratory results taken from PubChem BioAssay AID686978 (National Center for Advancing Translational Sciences (NCATS), 2013).
# Hit rate of the full screen: of about 420,000 compounds, about 64,000 (15%) were called active. Another 27% or so got no clear call; they are omitted. Calls come from the whole dose curve; as a rule, active = well fitted inhibition curve with a large enough effect; inconclusive = small, poorly fitted or top-dose-only effect; inactive = flat fitted curve, though single readings scatter. A selection follows. A call without a number means that no potency is given here.
# Test: qHTS for Inhibitors of human tyrosyl-DNA phosphodiesterase 1 (TDP1): qHTS in cells in absence of CPT; note: nearly all actives have a fitted effect of over 55% in size
# Conditions: DT40 Tdp1-/- hTDP1 cells, no CPT, ATP luminescence, 48 h; activity change, negative = growth inhibition: at 46.2 µM (top of the series)
# How it was run: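 Chicken DT40 Tdp1-/- cells stably complemented with human TDP1 were seeded at 400 cells/well with DMSO in place of 20 nM camptothecin. After compound pinning, cells grew at least 48 hr at 37 °C; viability read by CellTiter-Glo luminescence.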
# Potency is the fitted concentration of half-maximal effect.
row,Compound,Potency
1,CCC1(C)Cc2c(sc3nc(SC)nc(N)c23)CO1 (configuration not stated),inactive
2,CCCCNC(=O)Cn1nc(C)c(S(=O)(=O)N2CCOCC2)c1C,inactive
3,CC(C)(C)c1ccc(C(=O)NCCn2c(N)c(C#N)c3nc4ccccc4nc32)cc1,29.1 µM (active)
4,O=C(Cc1ccc([N+](=O)[O-])cc1)NCCc1ccc2c(c1)OCO2,inactive
5,CN(C)c1ccc(S(=O)(=O)NCC(=O)NCC2CCCCC2)cc1[N+](=O)[O-],inactive
6,CCN(CC)C(=O)CSc1nnc(-c2cccc(OC)c2)o1,inactive
7,Cc1ccccc1N1CC(C(=O)Nc2ccc3c(c2)OCO3)CC1=O (configuration not stated),inactive
8,Cc1nn(CCCC(=O)NCc2ccccc2Cl)c(=O)c2nccn12,inactive
9,O=C(O)CC(SCC(=O)Nc1ccc(Br)cc1)C(=O)O (configuration not stated),inactive
10,CN(C)CCOc1ccc(Cl)cc1C(C)(C)C,inactive
11,CC(=O)C[C@H](O)CC(=O)[C@@H]1OC(=O)[C@@H](C)C/C=C\Cc2ccccc21,inactive
12,CC(=NNC(N)=O)C1CC2CCC1CC2 (configuration not stated),inactive
13,COc1ccc(C(=O)CSc2nc(C)cc(C)n2)cc1[N+](=O)[O-],inactive
14,Cc1cccc(N2CCN(C(=O)c3cnc(N4CCCC4)nc3C)CC2)c1C,20.6 µM (active)
15,Cc1c(Cl)cccc1NC(=O)CCS(=O)(=O)c1ccc2c(c1)oc(=O)n2C,inactive
16,CCOC(=O)c1sc(NC(=O)COc2ncnc3ccccc23)c(C(=O)OCC)c1C,inactive
17,Cc1ccccc1NC(=O)CCNS(=O)(=O)c1ccc2[nH]c(=O)oc2c1,inactive
18,CCCCN1C(N)=NC[C@@H]1CC1CCCCC1,16.4 µM (active)
19,NC(=O)C1CC(=O)N(c2ccc(OCC(=O)NCc3ccccc3)cc2)C1 (configuration not stated),inactive
20,C=CC[C@H](CC(=O)N(CCO)Cc1ccccc1)C(=O)N[C@@H](COC(=O)[C@@H](CC=C)Cc1ccc(F)cc1)Cc1ccccc1,20.6 µM (active)
21,CC(C(=O)N1CCN(c2ccccc2F)CC1)c1ccc([N+](=O)[O-])cc1 (configuration not stated),inactive
22,COc1cc(-c2nnn(CC(=O)NCc3ccccc3)n2)cc(OC)c1OC,14.6 µM (active)

row,Compound,Potency
1,O=C(NNc1nc(N2CCCC2)nc(N2CCCC2)n1)c1ccccc1,inactive
2,Nc1ccc(OCC(O)C[n+]2ccc(CCS(=O)(=O)[O-])cc2)cc1 (configuration not stated),inactive
3,COCCNC(=O)c1ccc2nc(Cc3ccc(OC)c(OC)c3)oc2c1,inactive
4,O=C(CC1SC(N2CCOCC2)=NC1=O)Nc1ccccc1F (configuration not stated),inactive
5,CC(=O)Nc1ccc(C(=O)CSc2nnc(Cc3ccccc3)o2)cc1,inactive
6,CCc1c(C)nc(SCC(=O)NC2CCCC2)[nH]c1=O,inactive
7,COc1cc(NC(=O)c2cc(-c3ccc(F)cc3OC(C)C)n[nH]2)cc(OC)c1OC,11.6 µM (active)
8,CC1(C(=O)NS(=O)(=O)c2ccc3ccccc3c2)CCN1C(=O)C1(c2ccc(Cl)cc2)CCC1 (configuration not stated),inactive
9,CC(=O)Nc1ccc(S(=O)(=O)N2CCCC2C(=O)O)cc1 (configuration not stated),inactive
10,CCN(CC)S(=O)(=O)c1ccc(OC(C)C)c(N)c1,inactive
11,O=C(COc1ccc(Cl)cc1)N1CCN(c2cccc(C(F)(F)F)c2)CC1,20.6 µM (active)
12,NNC(=O)c1cnn(-c2ccccc2)c1C(F)(F)F,inactive
13,COc1ccc(Cl)cc1C(=O)OCC(=O)NCc1cccs1,inactive
14,O=C(CNS(=O)(=O)c1ccc(Br)s1)N1CCN(C(=O)c2ccco2)CC1,inactive
15,CCn1cc(C(=O)N2CC=C(c3ccccc3)CC2)c(=O)c2ccc(C)nc21,inactive
16,CCOCc1nnc(NC(=O)CCS(=O)(=O)Cc2ccccc2)s1,18.4 µM (active)
17,COc1ccc(OC)c(C(=O)CSc2nnc(-c3cccs3)o2)c1,inactive
18,Cc1cc(/C=C2/C(=N)N3C(=NC2=O)SN=C3S(C)(=O)=O)c(C)n1-c1ccccc1,inactive
19,C#CC(C)(CC)NC(=O)Cn1nnc(-c2ccc(OCc3c(F)cccc3Cl)cc2)n1 (configuration not stated),18.4 µM (active)
20,O=C1NS(=O)(=O)c2ccccc21,inactive
21,Cc1cc(N)n(-c2ccc(S(=O)(=O)N3CCCC3)cc2[N+](=O)[O-])n1,inactive
22,CCn1c(Cc2ccccc2)nnc1SCC(=O)Nc1ccccc1,inactive

row,Compound,Potency
1,CN(CC(=O)NCCc1ccc(S(N)(=O)=O)cc1)CC(=O)Nc1ccc(F)c(F)c1F,inactive
2,CCCCn1nc(C(=O)N2CCc3ccccc32)c2ccccc2c1=O,16.4 µM (active)
3,Nc1ncnc2c1ncn2[C@@H]1O[C@H](CNC(=O)[C@H](N)Cc2cccnc2)[C@@H](O)[C@H]1O,inactive
4,CCN(CC)CCn1c2ccc(Cl)cc2c2nc(C)sc21,23.1 µM (active)
5,CN(C)c1ccc(C=NCCc2ccc(S(N)(=O)=O)cc2)cc1,inactive
6,CCn1cc(/C=C(\NC(=O)c2ccc(C)cc2)C(=O)NCCN2CCOCC2)c2ccccc21,inactive
7,CCOC(=O)c1cc2cc(-c3c(C(=O)OCC)oc4cc(O)cc(O)c4c3=O)ccc2o1,23.1 µM (active)
8,CCOc1cc2c(Cl)ncnc2c(OCC)c1OCC,inactive
9,COC(=O)C1=C(C)N=C2SC(C)C(=O)N2C1/C=C/c1ccccc1 (configuration not stated),inactive
10,O=C(OCC(=O)N1CCc2ccccc21)c1ccc([N+](=O)[O-])cc1,29.1 µM (active)
11,Cc1ccc(NC(=O)CSc2nn3c(=O)c(C)nnc3s2)cc1Cl,inactive
12,Cc1ccc(-c2c3c(=O)n(C)c(=O)n(C)c3cn2-n2cnnc2)cc1,20.6 µM (active)
13,CCC1(CC)NC(=O)N(CC(=O)OCC(=O)NC(=O)c2ccccc2)C1=O,inactive
14,O=c1[nH]c2cccnc2n1-c1ccc([N+](=O)[O-])cc1,inactive
15,CCn1c(C(O)c2cc(OC)ccc2OC)nc2ccccc21 (configuration not stated),inactive
16,CCOc1ccccc1C1C(C(=O)OC)=CN(C)C=C1C(=O)OC,inactive
17,Nc1ncnc2c1ncn2[C@@H]1O[C@H](C(=O)NCC(F)(F)F)[C@@H](O)[C@H]1O,inactive
18,COc1ccc(N2CCN(C(=O)c3ccc4c(Cl)c5c(nc4c3)CCCC5)CC2)cc1,20.6 µM (active)
19,COc1cccc(C(C(=O)NC2CCCC2)N(C(=O)c2ccco2)c2cccc(C(C)=O)c2)c1OC (configuration not stated),inactive
20,NS(=O)(=O)c1ccc(CCNC(=O)c2nc(CS(=O)(=O)c3ccc(Cl)cc3)no2)cc1,inactive
21,Cc1cc(C)nc(NC(=O)c2cccc([N+](=O)[O-])c2)c1,inactive
22,O=C(c1cc(COc2c(F)cccc2F)on1)N1CCSCC1,inactive

row,Compound,Potency
1,O=C(CCCN1C(=O)C2C3C=CC(C3)C2C1=O)N1CCN(c2ccccc2)CC1 (configuration not stated),inactive
2,Cc1cccc(N)c1SC1CCCCC1O (configuration not stated),inactive
3,Cc1ccc(C(=O)NCC(c2cccs2)N(C)C)cc1S(=O)(=O)N1CCOCC1 (configuration not stated),inactive
4,CCn1c(C)cc(=O)cc1-c1ccc(Cl)cc1,inactive
5,CCOc1ccc(NC(=O)c2ccccc2NS(C)(=O)=O)cc1,18.4 µM (active)
6,O=C(CC(c1cccs1)N1Cc2ccccc2C1=O)Nc1ccc(F)cc1F (configuration not stated),16.4 µM (active)
7,COc1ccc(CNC(=O)CC2Oc3ccc(C)cc3NC2=O)cc1 (configuration not stated),inactive
8,N#Cc1ccc(S(=O)(=O)NCC(=O)OCC(=O)NCCc2ccccc2)cc1,inactive
9,COc1cccc(Nc2nnc(SCC(=O)N3CC(=O)Nc4ccccc43)s2)c1,inactive
10,Cc1cc(C)c2c3c(sc2n1)C(c1ccccc1)C(C#N)=C(N)O3 (configuration not stated),inactive
11,CC(=O)Nc1ccc(NC(=O)CS(=O)(=O)c2cn(CC(=O)N3CCCCC3)c3ccccc23)cc1,inactive
12,CCc1ccc(-c2nnn(Cc3nc4ccccc4s3)n2)cc1,inactive
13,Cc1ccc(OCC(=O)OC(C)CN(C)Cc2ccccc2)cc1 (configuration not stated),inactive
14,Cn1c(-c2ccc(F)cc2)cnc1SCC(=O)NNC(=O)Cc1ccccc1,inactive
15,Brc1ccc(OCCn2ccnc2)cc1,inactive
16,O=C(CCNC(=O)c1ccccc1Cl)NN=Cc1ccco1,inactive
17,Cc1ccccc1Nc1nc(-c2cccnc2)cs1,inactive
18,Cc1ccccc1N1CC(c2nc3ccccc3[nH]2)CC1=O (configuration not stated),inactive
19,N#Cc1nc(COc2ccc(-c3ccccc3)cc2)oc1NCc1cccnc1,25.9 µM (active)
20,O=C(Cc1ccccc1F)NC1CCSc2ccccc21 (configuration not stated),inactive
21,CCOC(=O)N1CCN(C(=O)C2CCN(S(=O)(=O)c3cc(Cl)ccc3OCC)CC2)CC1,inactive
22,NN=C(NN=Cc1ccccc1)c1ccccc1,20.6 µM (active)

row,Compound,Potency
1,COc1ccc(NC(=O)COC(=O)Cn2c(C)nc3ccccc32)cc1OC,inactive
2,O=C(CN1CCOCC1)Nc1cccc([N+](=O)[O-])c1,inactive
3,Cc1nnc(OCC(=O)NCCC2=CCCCC2)c2ccccc12,inactive
4,CC(OC(=O)CN1C(=O)COc2ccccc21)C(=O)NCc1ccc(F)cc1 (configuration not stated),inactive
5,Cc1ccccc1S(=O)(=O)Cc1ccc(C(=O)NCCN2CCCCC2C)o1 (configuration not stated),inactive
6,COc1cccc(-n2c(=S)[nH]c3c(oc4ccccc43)c2=O)c1,inactive
7,COc1ccc(C(=O)NC(C)Cn2nc(C)cc2C)cc1OC1CCN(C(C)=O)CC1 (configuration not stated),inactive
8,C[C@H]1CN([C@@H](C)CO)C(=O)c2cc(-c3ccccc3F)cnc2O[C@H]1CN(C)C(=O)C1CCOCC1,inactive
9,COc1ccc(CCNC(=O)c2ccc(CS(=O)(=O)c3ccc(Br)cc3)o2)cc1OC,14.6 µM (active)
10,CC1CCN(C(=S)c2cccc(O)c2)CC1,inactive
11,COc1ccc(CCNC(=O)C(=O)NCC2CCNCC2)cc1OC,inactive
12,O=C(CSc1ncn[nH]1)N/N=C/c1ccc(F)cc1,inactive
13,CCOC(=O)c1nnn(CC(=O)Nc2cccc(F)c2)c1C(=O)OCC,inactive
14,O=C(Nc1ccccc1N1CCOCC1)c1csc2c1CCCC2,inactive
15,CN(C(=N)N)c1ccc(/C=C2\C=Cc3ccccc32)cc1,2.82 µM (active)
16,CCN(CC(=O)N1CCCC1)S(=O)(=O)c1ccc(F)cc1,inactive
17,COc1ccc(S(=O)(=O)Nc2ccc3cn[nH]c3c2)cc1[N+](=O)[O-],inactive
18,CC1Cc2cc(/C(O)=C3\C(=O)C(=O)N(CCN4CCOCC4)C3c3ccccc3F)ccc2O1 (configuration not stated),inactive
19,CCOc1ccc(NC(=O)c2c(NC(=O)Cc3ccccc3)sc3c2CCC(C)C3)cc1 (configuration not stated),20.6 µM (active)
